Measured values from PubChem BioAssay (NCI).
About 79,000 compounds went through this panel and 15% of them were active in at least one assay; those are over-represented in the sample as a whole. Active and inactive are the calls of the source. Rule as the data show it: active = growth inhibition above about 70%; inactive = the rest.

What was measured:
[1] = NCI Yeast Anticancer Drug Screen. Data for the rad52 strain (AID 147);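 also: 0% = growth of vehicle-treated control cultures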; settings: S. cerevisiae rad52 mutant growth inhibition, active compounds read high
Procedure, shortened: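 The repair-mutant yeast strain was incubated with compounds, then growth was read and inhibition derived relative to vehicle.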

[2] = NCI Yeast Anticancer Drug Screen. Data for the wt1 strain (AID 149);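 also: 0% = growth of vehicle-treated wt1 cultures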; settings: S. cerevisiae wt1 strain (SPY 50644) growth inhibition, active compounds read high
Procedure, shortened: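 wt1 strain grown with compound or vehicle; inhibition taken from the growth difference.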

[3] = NCI Yeast Anticancer Drug Screen. Data for the rad50EPP+ strain (AID 151);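 also: 0% = growth of vehicle-treated control cultures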; settings: S. cerevisiae rad50 mutant strain, active compounds read high
Procedure, shortened: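 Vehicle-normalised growth inhibition; rad50EPP+ yeast strain, altered in DNA damage repair, compound-treated.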

[4] = NCI Yeast Anticancer Drug Screen. Data for the mgt1 strain (AID 153); settings: S. cerevisiae mgt1 mutant growth inhibition, active compounds read high
Procedure, shortened: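 Vehicle-normalized growth inhibition is determined in mgt1 yeast, a strain selected for a defined alteration in DNA repair or cell cycle control.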

[5] = NCI Yeast Anticancer Drug Screen. Data for the rad50 strain (AID 155);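 also: 0% = growth of vehicle-only cultures of the same strain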; settings: S. cerevisiae rad50 strain growth inhibition, active compounds read high
Procedure, shortened: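 DNA repair mutant yeast, compound exposure, growth read-out; inhibition is taken relative to vehicle.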

[6] = NCI Yeast Anticancer Drug Screen. Data for the mec2-1 strain (AID 157); settings: S. cerevisiae mec2-1 strain, active compounds read high
Procedure, shortened: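 Mutant yeast (mec2-1) grown with compound; growth inhibition relative to vehicle control reported.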

[7] = NCI Yeast Anticancer Drug Screen. Data for the rad14 strain (AID 159);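 also: 0% = growth of vehicle-treated control cultures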; settings: S. cerevisiae rad14 strain growth inhibition, active compounds read high
Procedure, shortened: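 DNA repair-defective yeast, compound-exposed; % growth inhibition derived by comparison with vehicle-treated controls.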

[8] = NCI Yeast Anticancer Drug Screen. Data for the sgs1 mgt1 strain (AID 161);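 also: 0% = growth of cultures given vehicle only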; settings: S. cerevisiae sgs1 mgt1 strain, active compounds read high
Procedure, shortened: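 Percent growth inhibition was derived by comparing compound-exposed mutant yeast with vehicle-exposed cultures. The strain carries alterations in DNA damage repair.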

[9] = NCI Yeast Anticancer Drug Screen. Data for the CLN2oe strain (AID 163);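 also: 0% = growth of vehicle-only control cultures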; settings: S. cerevisiae CLN2oe strain, active compounds read high
Procedure, shortened: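 Compounds are applied to yeast harbouring a defined cell-cycle control change; reduced growth compared with vehicle-treated controls gives the value.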

[10] = NCI Yeast Anticancer Drug Screen. Data for the cln2 rad14 strain (AID 165);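 also: 0% = growth equal to vehicle treated cultures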; settings: S. cerevisiae cln2 rad14 strain, active compounds read high
Procedure, shortened: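 Readout is yeast growth inhibition versus vehicle-treated controls, using a strain with cln2 and rad14 alterations exposed to compound.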

[11] = NCI Yeast Anticancer Drug Screen. Data for the bub3 strain (AID 167); settings: S. cerevisiae bub3 mutant strain, active compounds read high
Procedure, shortened: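 In this screen, a yeast mutant lacking normal mitotic checkpoint function is challenged with compound. Relative growth versus vehicle gives the inhibition value.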

[12] = NCI Yeast Anticancer Drug Screen. Data for the wt2 strain (AID 169);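 also: 0% = growth of vehicle-treated yeast cultures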; settings: S. cerevisiae wt2 strain growth inhibition, active compounds read high
Procedure, shortened: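 Against vehicle-treated controls, the growth of yeast exposed to each compound was compared, and the inhibition was recorded.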

[13] = NCI Yeast Anticancer Drug Screen. Data for the mlh1 strain (AID 171);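 also: 0% = growth of vehicle-treated control cultures of the same strain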; settings: S. cerevisiae mlh1 strain growth inhibition, active compounds read high
Procedure, shortened: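 Measured: yeast growth. Reference: vehicle-treated controls. Organism: strain with a defined alteration affecting DNA damage repair or cell cycle control, treated with compound.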

[14] = NCI Yeast Anticancer Drug Screen. Data for the sgs1 strain (AID 173);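 also: 0% = growth of vehicle-only control cultures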; settings: S. cerevisiae sgs1 mutant, active compounds read high
Procedure, shortened: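 Each compound was added to cultures of the altered yeast strain. Growth was recorded, and inhibition was derived by comparison with vehicle controls.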

[15] = NCI Yeast Anticancer Drug Screen. Data for the mlh1 rad18 strain (AID 175); settings: S. cerevisiae mlh1 rad18 strain growth inhibition, active compounds read high
Procedure, shortened: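 Genetically defined yeast (DNA repair-deficient) exposed to compounds; growth inhibition determined relative to vehicle.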

[16] = NCI Yeast Anticancer Drug Screen. Data for the rad18 strain (AID 177); settings: S. cerevisiae rad18 mutant growth inhibition, active compounds read high
Procedure, shortened: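 Vehicle-treated cultures served as the baseline for scoring compound-induced growth inhibition in DNA-repair-mutant yeast.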

[17] = at 5.0 µM (retest, dose inferred, filed as 0.5)
[18] = at 50.0 µM (retest, dose inferred, filed as 5.0)

Measured: growth inhibition

COC(=O)c1cc(-c2ccc(C)cc2)[nH]c(=O)c1C#N
inactive: [1]; at 1.2 µM -2% | [1]; at 3.7 µM 0% | [1]; at 11.0 µM 1% | [1]; at 33.0 µM -1% | [1]; at 100.0 µM -4% | [2]; at 1.2 µM -2% | [2]; at 3.7 µM -1% | [2]; at 11.0 µM -1% | [2]; at 33.0 µM -1% | [2]; at 100.0 µM 0% | [3]; at 1.2 µM -5% | [3]; at 3.7 µM -4% | [3]; at 11.0 µM -5% | [3]; at 33.0 µM -6% | [3]; at 100.0 µM -4% | [4]; at 1.2 µM 0% | [4]; at 3.7 µM 0% | [4]; at 11.0 µM 0% | [4]; at 33.0 µM -1% | [4]; at 100.0 µM 0% | [5]; at 1.2 µM -1% | [5]; at 3.7 µM -2% | [5]; [17] -5% | [5]; at 11.0 µM 0% | [5]; at 33.0 µM -4% | [5]; [18] 9% | [5]; at 100.0 µM -2% | [6]; at 1.2 µM 0% | [6]; at 3.7 µM 0% | [6]; [17] 11% | [6]; at 11.0 µM -2% | [6]; at 33.0 µM -1% | [6]; [18] 24% | [6]; at 50.0 µM 56.9% | [6]; at 100.0 µM 10% | [7]; at 1.2 µM 1% | [7]; at 3.7 µM -6% | [7]; at 11.0 µM -6% | [7]; at 33.0 µM -19% | [7]; at 100.0 µM -11% | [8]; [17] -4% | [8]; [18] 20% | [9]; at 1.2 µM -3% | [9]; at 3.7 µM 1% | [9]; at 11.0 µM -1% | [9]; at 33.0 µM 3% | [9]; at 100.0 µM 4% | [10]; [17] 30% | [10]; [18] 43% | [10]; at 50.0 µM 66% | [11]; at 1.2 µM -8% | [11]; at 3.7 µM -6% | [11]; [17] 33% | [11]; at 11.0 µM 6% | [11]; at 33.0 µM -2% | [11]; [18] 16% | [11]; at 50.0 µM 52.6% | [11]; at 100.0 µM -7% | [12]; at 1.2 µM -2% | [12]; at 3.7 µM 0% | [12]; at 11.0 µM -2% | [12]; at 33.0 µM -2% | [12]; at 100.0 µM -2% | [13]; at 1.2 µM -6% | [13]; at 3.7 µM -2% | [13]; at 11.0 µM 0% | [13]; at 33.0 µM 0% | [13]; at 100.0 µM -21% | [14]; at 1.2 µM -4% | [14]; at 3.7 µM -1% | [14]; at 11.0 µM -1% | [14]; at 33.0 µM -2% | [14]; at 100.0 µM -4% | [15]; [17] 0% | [15]; [18] -1% | [16]; at 1.2 µM -17% | [16]; at 3.7 µM -11% | [16]; at 11.0 µM -16% | [16]; at 33.0 µM -11% | [16]; at 100.0 µM -18%
active: [5]; at 50.0 µM 86.5% | [8]; at 50.0 µM 84.3% | [15]; at 50.0 µM 90.2%
